Our source for the growth values is PubChem BioAssay (NCI).

Structures are written as SMILES. This is part of a sample that, as a whole, favours compounds with a hit. Of some 83,000 tested, about 20% had one in any assay.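 Values shown are percent growth following 48 h exposure of cells in 96-well plates to a single concentration of compound; below 10 was considered active.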 Unmarked numbers belong to inactive results. Calls of active or inactive are those of the source.

This assay concerns MDA-MB-468 breast. The assay can be described thus: NCI-60 one-dose screen, 48 h (100 = growth as untreated, 0 = no growth, -100 = all killed). The conditions noted are these: 10 µM unless noted.
On to `N/C(=N\C(N)=N\c1nc2ccccc2s1)c1ccnc(Br)c1`, for which the growth is 96.6%.

In the case of `NC(=O)c1ccc[n+](Cc2ccc(Cl)cc2Cl)c1`, the growth was 101%.

For the compound `COCCc1ccc(OCC(O)CNC(C)C)cc1` (stereo unspecified), the growth was 113%.

Consider `COc1cc(-c2csc(NC(=O)Nc3cc(Cl)cc(Cl)c3)n2)cc(OC)c1OC`, for which the growth was -6.75% (active).

Turning to `C#CCOc1cccc(Nc2ncnc3ccc(NC(=O)CCl)cc23)c1`, the growth was -54% (active).

For `COc1cc(/C=C/c2ccnc3ccccc23)cc(OC)c1OC`, the growth was -8% (active).

Take `CCCn1cnc2c(c1=N)C(c1ccc(Cl)cc1)c1sc3c(F)cccc3c1O2` (stereo unspecified): the growth was 42.4%.

Consider `COc1ccc(-c2nc3c(c(-c4ccc(Cl)cc4)nn3-c3ccccc3)c(-c3ccc(O)cc3)c2C#N)cc1`, for which the growth was 54.8%.

In the case of `C[C@@H]1O[C@@H](O[C@@H]2C[C@H](c3ccc4c(c3O)C(=O)C3=C(C4=O)[C@@]4(O)C(=O)C[C@](C)(O)C[C@@]4(O)C=C3)O[C@H](C)[C@H]2O)C[C@H](O)[C@@H]1O`, the growth was 106%.

`C[C@@H]1C[C@@H]([C@@H](CC2CC(=O)NC(=O)C2)OC(=O)CC(=O)c2ccccc2)C(=O)[C@@H](C)C1`: the growth is 10.9%.

As to `COc1cc(-c2ccc3ncnc(NCc4ccccc4)c3c2)cnc1OC`, the growth was 15.8%.

Regarding `Fc1ccc(NC(c2ccc(F)cc2)C2CCN(CCCCc3ccccc3)CC2)cc1` (stereo unspecified), the growth was 7.21% (active).

Regarding `CCN(C(=O)c1cc2ncccc2[nH]1)[C@H]1CCC[C@@H](NCc2cccc(F)c2)C1`, the growth was 107%.

In the case of `O=C1CC23OC(C(O)c4ccccc4N12)C1C(c2ccccc2)=NOC13` (stereo unspecified), the growth is 40.9%.

Consider `CNC(=O)c1cncc(Cn2nc(C)c(NC(=O)c3ccc(COc4ccc(C(F)(F)F)cc4C)cc3)c2C)c1`, for which the growth is 10.7%.

With `Cc1nc2nc(C(F)(F)F)[nH]c2nc1C`, the growth was 102%.

Consider `O=S(O)c1cc(Cl)cc(Cl)c1OCc1ccccc1`, for which the growth is 84%.

As for `C=C(OC(C)=O)c1ccccc1`, the growth is 103%.

Regarding `N#Cc1ccc(/C=N/NC(=O)c2[nH]c3ccc(Br)cc3c2-c2ccccc2)s1`, the growth was 11.4%.

Turning to `CCCCCCNC(=O)Oc1ccc(/C(=C(/C)Cc2ccc(OC)cc2)c2ccc(OCCCN(C)C)cc2)cc1`, the growth is -17.3% (active).

Consider `COc1cc(-c2csc(NC(=O)c3ccc(N4CCOCC4)c(C(F)(F)F)c3)n2)cc(OC)c1OC`, for which the growth was 27.2%.

For `COc1cccc(-c2nn(-c3ccccc3)cc2-c2ccnc(N3CCN(C(=O)Nc4ccc(F)cc4)CC3)c2)c1`, the growth was 51.6%.

As to `COc1cc2cc3c(nc2cc1OC)CCN3Cc1ccc(NC(=O)c2ccc(Cl)c(C(F)(F)F)c2)cc1`, the growth is 12.9%.

For the compound `CC(=O)c1cc2c(N)c(C(=O)Nc3cccc4ccncc34)sc2nc1C`, the growth is 71.6%.

For the compound `Nc1c2c(nc3ccc(Cl)cc13)CC(c1ccc(O)cc1)CC2=O` (stereo unspecified), the growth was 18%.

In the case of `CC(=O)Nc1ccc(Sc2ccc(NC(C)=O)cc2)cc1`, the growth was 100%.
